Experiments:
Test in all cases: log2 ratio of Biotin-Ahx-Ub-VS probe labelling (fragment/DMSO); higher = less target engagement (more negative = stronger competition), active = hit call of the paper (q ≤ 0.05, log2 ratio ≤ -1)
Settings in all cases: compound concentration: 200 uM; treatment time: 3 h
USP19 = target: T1, USP19 (UniProt O94966)
T1 sequence (whole entry): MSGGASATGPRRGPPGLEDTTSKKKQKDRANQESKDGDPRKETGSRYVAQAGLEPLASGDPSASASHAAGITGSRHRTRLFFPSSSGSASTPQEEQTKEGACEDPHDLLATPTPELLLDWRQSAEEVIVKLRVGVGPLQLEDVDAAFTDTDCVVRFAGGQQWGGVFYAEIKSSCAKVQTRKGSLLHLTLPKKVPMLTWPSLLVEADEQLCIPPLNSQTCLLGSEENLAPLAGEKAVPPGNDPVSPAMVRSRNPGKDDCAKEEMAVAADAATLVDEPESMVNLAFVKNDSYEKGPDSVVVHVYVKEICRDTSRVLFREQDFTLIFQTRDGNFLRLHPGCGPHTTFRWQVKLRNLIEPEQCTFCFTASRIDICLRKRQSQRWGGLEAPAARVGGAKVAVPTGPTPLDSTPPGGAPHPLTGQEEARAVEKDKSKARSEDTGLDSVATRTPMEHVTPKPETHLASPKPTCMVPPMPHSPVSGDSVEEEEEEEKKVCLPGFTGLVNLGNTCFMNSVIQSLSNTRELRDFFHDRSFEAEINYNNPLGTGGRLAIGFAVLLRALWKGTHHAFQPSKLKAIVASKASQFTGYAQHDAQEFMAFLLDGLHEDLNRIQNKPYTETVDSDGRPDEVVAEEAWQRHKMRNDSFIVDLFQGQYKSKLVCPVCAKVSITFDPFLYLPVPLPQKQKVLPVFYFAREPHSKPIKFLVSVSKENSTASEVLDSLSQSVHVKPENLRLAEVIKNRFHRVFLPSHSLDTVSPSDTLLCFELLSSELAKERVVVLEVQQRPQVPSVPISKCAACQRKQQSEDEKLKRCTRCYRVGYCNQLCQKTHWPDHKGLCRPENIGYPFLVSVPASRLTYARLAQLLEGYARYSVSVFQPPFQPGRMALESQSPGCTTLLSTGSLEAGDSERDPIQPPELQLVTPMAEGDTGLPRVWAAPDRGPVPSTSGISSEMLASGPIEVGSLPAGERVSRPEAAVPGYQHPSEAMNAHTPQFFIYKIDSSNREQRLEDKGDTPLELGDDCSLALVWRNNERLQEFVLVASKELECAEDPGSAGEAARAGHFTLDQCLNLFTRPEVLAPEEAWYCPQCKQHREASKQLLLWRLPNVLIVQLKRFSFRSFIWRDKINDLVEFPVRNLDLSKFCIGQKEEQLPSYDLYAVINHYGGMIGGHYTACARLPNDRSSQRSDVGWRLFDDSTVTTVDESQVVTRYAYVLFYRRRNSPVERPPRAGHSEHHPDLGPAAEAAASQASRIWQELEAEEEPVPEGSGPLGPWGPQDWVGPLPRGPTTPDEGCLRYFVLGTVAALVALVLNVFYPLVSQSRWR
Procedure, shortened: (§1)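 HEK293T lysate in Tris/CHAPS/IGEPAL buffer with protease inhibitors (495 µg per sample) was given fragment at 200 µM or vehicle for 3 h, in triplicate. It then received Biotin-Ahx-Ub-VS at 0.5 µM final for 1 h. Labelled DUBs were NeutrAvidin-enriched, digested with LysC and trypsin, and run by diaPASEF LC-MS/MS. Values are average log2 fragment/vehicle ratios by unpaired t-test on global-median-normalised Spectronaut quantities of proteins with ≥2 unique peptides.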

USP22 = target: T2, USP22 (UniProt Q9UPT9)
T2 sequence (whole entry): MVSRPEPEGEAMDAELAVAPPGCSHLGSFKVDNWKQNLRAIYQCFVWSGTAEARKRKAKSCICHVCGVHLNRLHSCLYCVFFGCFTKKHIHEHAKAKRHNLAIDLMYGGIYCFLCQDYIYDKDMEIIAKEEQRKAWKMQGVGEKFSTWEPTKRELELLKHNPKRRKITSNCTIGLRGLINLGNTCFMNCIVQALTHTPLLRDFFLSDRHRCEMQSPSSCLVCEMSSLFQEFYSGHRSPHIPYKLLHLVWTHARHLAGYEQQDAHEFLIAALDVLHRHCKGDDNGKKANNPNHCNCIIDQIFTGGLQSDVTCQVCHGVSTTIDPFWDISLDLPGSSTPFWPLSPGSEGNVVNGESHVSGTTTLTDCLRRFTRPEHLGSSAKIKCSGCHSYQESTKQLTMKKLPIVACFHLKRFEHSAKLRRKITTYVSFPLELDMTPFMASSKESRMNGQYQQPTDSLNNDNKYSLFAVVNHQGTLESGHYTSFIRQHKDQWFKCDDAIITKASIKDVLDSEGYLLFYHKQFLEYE
Procedure, shortened: as §1

USP24 = USP24 (UniProt Q9UPU5)
Procedure, shortened: as §1

USP25 = target: T3, USP25 (UniProt Q9UHP3)
T3 sequence (whole entry): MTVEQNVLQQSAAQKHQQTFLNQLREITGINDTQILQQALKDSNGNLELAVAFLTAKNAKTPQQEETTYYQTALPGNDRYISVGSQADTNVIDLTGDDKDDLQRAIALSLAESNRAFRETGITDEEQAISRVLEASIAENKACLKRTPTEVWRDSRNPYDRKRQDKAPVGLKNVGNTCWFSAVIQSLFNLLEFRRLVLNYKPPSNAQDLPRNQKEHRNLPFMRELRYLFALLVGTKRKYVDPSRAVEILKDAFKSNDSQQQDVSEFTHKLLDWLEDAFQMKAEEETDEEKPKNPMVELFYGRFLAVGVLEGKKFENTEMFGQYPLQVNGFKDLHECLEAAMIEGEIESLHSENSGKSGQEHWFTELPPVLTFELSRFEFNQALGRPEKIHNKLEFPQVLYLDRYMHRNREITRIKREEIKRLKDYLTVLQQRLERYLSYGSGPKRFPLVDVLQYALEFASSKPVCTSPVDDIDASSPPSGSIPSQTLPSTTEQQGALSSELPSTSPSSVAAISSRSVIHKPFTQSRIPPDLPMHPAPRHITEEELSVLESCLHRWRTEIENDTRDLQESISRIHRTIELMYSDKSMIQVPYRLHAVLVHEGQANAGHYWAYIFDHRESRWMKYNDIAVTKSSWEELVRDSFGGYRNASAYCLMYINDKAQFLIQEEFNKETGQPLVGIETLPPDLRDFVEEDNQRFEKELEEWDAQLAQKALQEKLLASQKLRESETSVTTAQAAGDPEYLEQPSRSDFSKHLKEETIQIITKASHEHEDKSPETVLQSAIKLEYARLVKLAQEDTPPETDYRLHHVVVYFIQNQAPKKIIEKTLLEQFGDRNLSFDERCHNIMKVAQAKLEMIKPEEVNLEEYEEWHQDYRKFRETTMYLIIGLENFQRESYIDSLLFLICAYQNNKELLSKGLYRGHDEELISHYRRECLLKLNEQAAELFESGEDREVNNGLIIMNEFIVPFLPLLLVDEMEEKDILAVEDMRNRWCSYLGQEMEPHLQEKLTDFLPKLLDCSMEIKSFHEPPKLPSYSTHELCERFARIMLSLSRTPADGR
Procedure, shortened: as §1

USP28 = target: T4, USP28 (UniProt Q96RU2)
T4 sequence (whole entry): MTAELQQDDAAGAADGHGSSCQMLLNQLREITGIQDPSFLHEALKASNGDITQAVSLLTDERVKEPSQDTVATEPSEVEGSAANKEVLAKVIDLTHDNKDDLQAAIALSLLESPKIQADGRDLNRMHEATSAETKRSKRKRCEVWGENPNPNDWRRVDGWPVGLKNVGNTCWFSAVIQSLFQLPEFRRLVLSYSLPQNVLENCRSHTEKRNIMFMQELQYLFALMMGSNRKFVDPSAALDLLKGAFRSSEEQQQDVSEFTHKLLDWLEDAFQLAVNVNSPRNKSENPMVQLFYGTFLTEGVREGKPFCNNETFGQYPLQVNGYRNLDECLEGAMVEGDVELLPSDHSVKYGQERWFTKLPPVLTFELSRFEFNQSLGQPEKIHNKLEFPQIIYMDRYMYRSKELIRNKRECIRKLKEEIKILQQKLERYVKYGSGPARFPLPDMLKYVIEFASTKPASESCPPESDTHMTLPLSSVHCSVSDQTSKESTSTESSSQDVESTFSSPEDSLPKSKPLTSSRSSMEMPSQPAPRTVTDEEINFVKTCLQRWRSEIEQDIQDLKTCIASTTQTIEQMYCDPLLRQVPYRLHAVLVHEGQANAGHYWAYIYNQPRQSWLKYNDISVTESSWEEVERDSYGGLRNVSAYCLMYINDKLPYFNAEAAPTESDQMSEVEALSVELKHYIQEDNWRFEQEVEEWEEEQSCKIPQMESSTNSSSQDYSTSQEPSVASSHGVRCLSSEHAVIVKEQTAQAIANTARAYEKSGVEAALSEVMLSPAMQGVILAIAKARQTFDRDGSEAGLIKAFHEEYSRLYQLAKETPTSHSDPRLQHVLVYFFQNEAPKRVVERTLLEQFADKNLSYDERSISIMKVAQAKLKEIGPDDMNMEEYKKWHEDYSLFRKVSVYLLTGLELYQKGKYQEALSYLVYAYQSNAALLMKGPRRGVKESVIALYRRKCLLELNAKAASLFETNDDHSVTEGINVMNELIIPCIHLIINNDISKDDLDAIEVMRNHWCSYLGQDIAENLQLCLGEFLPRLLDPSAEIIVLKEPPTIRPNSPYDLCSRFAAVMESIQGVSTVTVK
Procedure, shortened: as §1

Measured: log2 ratio of Biotin-Ahx-Ub-VS probe labelling

USP24, sequence (Q9UPU5 whole entry): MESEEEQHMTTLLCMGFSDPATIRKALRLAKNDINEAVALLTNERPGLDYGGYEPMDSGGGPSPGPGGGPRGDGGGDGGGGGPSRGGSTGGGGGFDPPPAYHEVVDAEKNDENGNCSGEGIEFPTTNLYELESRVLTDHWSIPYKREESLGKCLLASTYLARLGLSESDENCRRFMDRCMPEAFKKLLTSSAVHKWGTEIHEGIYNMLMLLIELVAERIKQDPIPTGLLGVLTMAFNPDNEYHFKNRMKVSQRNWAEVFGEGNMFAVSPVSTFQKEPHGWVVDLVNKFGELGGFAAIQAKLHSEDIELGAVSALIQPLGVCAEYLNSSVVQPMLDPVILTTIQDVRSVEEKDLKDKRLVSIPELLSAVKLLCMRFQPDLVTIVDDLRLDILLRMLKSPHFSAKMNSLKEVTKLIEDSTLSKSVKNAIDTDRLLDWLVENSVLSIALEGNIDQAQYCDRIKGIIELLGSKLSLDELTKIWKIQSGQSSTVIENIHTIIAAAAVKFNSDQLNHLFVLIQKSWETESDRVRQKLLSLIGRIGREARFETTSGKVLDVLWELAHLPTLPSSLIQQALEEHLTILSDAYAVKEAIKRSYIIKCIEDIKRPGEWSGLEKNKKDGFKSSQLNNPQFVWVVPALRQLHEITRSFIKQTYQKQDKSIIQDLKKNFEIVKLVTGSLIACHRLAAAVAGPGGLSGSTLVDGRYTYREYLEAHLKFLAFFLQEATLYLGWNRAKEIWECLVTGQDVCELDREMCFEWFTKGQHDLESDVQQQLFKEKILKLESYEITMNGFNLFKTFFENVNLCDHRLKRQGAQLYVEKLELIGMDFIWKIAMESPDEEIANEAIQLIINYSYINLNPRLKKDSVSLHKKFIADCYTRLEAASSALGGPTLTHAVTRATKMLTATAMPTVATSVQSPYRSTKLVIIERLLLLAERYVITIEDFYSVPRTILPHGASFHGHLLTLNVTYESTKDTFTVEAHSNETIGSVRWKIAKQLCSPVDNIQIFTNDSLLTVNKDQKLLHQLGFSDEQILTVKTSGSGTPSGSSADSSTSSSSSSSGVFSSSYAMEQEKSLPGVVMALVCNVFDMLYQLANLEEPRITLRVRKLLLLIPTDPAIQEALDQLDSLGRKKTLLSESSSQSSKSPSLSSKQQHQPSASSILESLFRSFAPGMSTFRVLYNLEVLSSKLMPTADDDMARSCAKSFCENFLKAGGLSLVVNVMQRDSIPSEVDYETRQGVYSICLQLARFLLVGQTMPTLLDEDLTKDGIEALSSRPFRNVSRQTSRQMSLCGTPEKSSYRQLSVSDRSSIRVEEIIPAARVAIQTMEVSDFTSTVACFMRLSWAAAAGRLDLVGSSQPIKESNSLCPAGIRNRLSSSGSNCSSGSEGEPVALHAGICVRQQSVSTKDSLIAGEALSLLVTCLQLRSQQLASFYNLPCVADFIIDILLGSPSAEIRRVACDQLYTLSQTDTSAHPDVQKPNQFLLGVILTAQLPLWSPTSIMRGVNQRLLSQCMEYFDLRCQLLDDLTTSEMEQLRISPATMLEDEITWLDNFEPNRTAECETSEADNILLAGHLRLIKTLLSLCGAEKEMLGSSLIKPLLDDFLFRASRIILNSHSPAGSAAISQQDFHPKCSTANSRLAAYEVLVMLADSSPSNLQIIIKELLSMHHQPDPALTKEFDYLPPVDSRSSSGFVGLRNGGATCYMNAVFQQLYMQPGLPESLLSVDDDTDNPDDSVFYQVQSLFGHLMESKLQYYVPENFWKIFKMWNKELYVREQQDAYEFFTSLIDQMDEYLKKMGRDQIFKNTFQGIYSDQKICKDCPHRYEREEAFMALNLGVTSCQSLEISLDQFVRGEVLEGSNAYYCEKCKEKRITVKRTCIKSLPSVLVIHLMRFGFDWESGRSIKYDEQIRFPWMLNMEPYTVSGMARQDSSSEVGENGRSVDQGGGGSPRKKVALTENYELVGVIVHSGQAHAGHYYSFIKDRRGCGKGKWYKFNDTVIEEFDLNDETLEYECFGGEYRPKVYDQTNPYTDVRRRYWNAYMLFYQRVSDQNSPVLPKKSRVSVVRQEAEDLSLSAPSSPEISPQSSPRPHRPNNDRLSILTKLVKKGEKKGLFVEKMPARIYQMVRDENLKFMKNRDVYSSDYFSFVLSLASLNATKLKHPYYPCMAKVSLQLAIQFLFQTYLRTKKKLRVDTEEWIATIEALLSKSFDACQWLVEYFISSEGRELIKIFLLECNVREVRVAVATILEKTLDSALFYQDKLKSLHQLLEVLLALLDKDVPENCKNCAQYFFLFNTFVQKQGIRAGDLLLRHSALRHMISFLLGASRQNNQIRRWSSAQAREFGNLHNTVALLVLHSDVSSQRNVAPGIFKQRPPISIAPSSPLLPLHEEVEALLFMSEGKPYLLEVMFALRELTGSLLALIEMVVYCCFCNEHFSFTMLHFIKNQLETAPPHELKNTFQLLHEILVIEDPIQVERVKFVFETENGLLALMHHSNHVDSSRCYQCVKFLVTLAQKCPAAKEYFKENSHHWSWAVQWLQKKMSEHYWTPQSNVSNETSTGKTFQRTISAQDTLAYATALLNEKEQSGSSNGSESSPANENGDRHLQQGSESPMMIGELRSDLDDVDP

CNC(=O)C1CCN(C(=O)CCl)CC1
inactive: USP19 -0.122 | USP22 0.206 | USP24 -0.198 | USP25 -0.123 | USP28 -0.243

Reference: the supplement of paper PMC11732987, “Enantioselective OTUD7B fragment discovery through chemoproteomics screening and high-throughput optimisation” (Communications Chemistry, 2025)
